In all, about 5,500 compounds went through this assay and about 2,000 (36%) were called active. About 18% were inconclusive and are not listed. Cut-off read from the data, not from the text of the source: active = normalized growth mostly below about 0.91 (no sharp cut-off); inconclusive = no clear call, values can overlap the other calls; inactive = mostly above about 0.92. The list shows a part of the results.
Test: chemical genetic growth profiling, strain panel (AID 1159580);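 note: tested at 20 µM; growth read once vehicle control cultures reached saturation at 30 °C; 1 = growth at the plate median or of vehicle wells; lower values mean less growth of the strain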
Conditions: growth OD
[1] = S. cerevisiae deletion strains, locus YAL040C, strain CLN3, hits give low values
[2] = S. cerevisiae deletion strains, locus YDR150W, strain NUM1, hits give low values
[3] = S. cerevisiae deletion strains, locus YDR363W, strain ESC2, hits give low values
[4] = S. cerevisiae deletion strains, locus YER002W, strain NOP16, hits give low values
[5] = S. cerevisiae deletion strains, locus YGR078C, strain PAC10, hits give low values
[6] = S. cerevisiae deletion strains, locus YJR075W, strain HOC1, hits give low values
[7] = S. cerevisiae deletion strains, locus YMR307W, strain GAS1, hits give low values
[8] = S. cerevisiae deletion strains, locus YNL128W, strain TEP1, hits give low values
[9] = S. cerevisiae deletion strains, locus YNL153C, strain GIM3, hits give low values
[10] = S. cerevisiae deletion strains, locus YNL175C, strain NOP13, hits give low values
[11] = S. cerevisiae deletion strains, locus YNL197C, strain WHI3, hits give low values
[12] = S. cerevisiae deletion strains, locus YNL224C, strain SQS1, hits give low values
[13] = S. cerevisiae deletion strains, locus YNL322C, strain KRE1, hits give low values
[14] = S. cerevisiae deletion strains, locus YOR083W, strain WHI5 (second series), hits give low values
[15] = S. cerevisiae deletion strains, locus YPL055C, strain LGE1, hits give low values
[16] = S. cerevisiae deletion strains, locus YMR263W, strain SAP30, hits give low values
[17] = S. cerevisiae deletion strains, locus YPL241C, strain CIN2, hits give low values

Measured: normalized growth

CC(=O)/C(C)=N\O
inactive: [1] 0.972 | [2] 0.972 | [3] 1.07 | [4] 0.994 | [5] 1 | [6] 0.987 | [7] 1.07 | [8] 0.983 | [9] 0.979 | [10] 0.978 | [11] 1 | [12] 1.01 | [13] 1 | [14] 0.986

CC(=O)C(C)=O
inactive: [1] 1.01 | S. cerevisiae deletion strains, locus YCL061C, strain MRC1 (second series), hits give low values 1.01 | [3] 1.03 | [4] 1 | [6] 1.02 | [10] 0.994 | [11] 1.03 | [12] 0.99 | [14] 1.02 | [15] 1.07

[N-]=[N+]=Nc1ccc(C(=O)CSC[C@H](NC(=O)CC[C@H](N)C(=O)O)C(=O)NCC(=O)O)cc1
inactive: [1] 1.02 | [3] 0.999 | [4] 0.989 | S. cerevisiae deletion strains, locus YGR229C, strain SMI1, hits give low values 1 | [16] 0.997 | [9] 0.99 | [10] 1.01 | [11] 1.01 | [12] 1.01 | [13] 1.01 | [14] 1.01 | [17] 0.996

CSc1ccc(C(=O)O)s1
inactive: S. cerevisiae deletion strains, locus YAL013W, strain DEP1, hits give low values 0.969 | S. cerevisiae deletion strains, locus YBR229C, strain ROT2, hits give low values 0.931 | S. cerevisiae deletion strains, locus YCL061C, strain MRC1, hits give low values 0.938 | S. cerevisiae deletion strains, locus YDL101C, strain DUN1, hits give low values 0.939 | [2] 0.945 | S. cerevisiae deletion strains, locus YEL061C, strain CIN8, hits give low values 1.03 | S. cerevisiae deletion strains, locus YHR030C, strain SLT2, hits give low values 1.16 | S. cerevisiae deletion strains, locus YJR043C, strain POL32, hits give low values 0.961 | S. cerevisiae deletion strains, locus YKL190W, strain CNB1, hits give low values 1.01 | S. cerevisiae deletion strains, locus YLR039C, strain RIC1, hits give low values 1.04 | S. cerevisiae deletion strains, locus YLR058C, strain SHM2 (second series), hits give low values 0.945 | S. cerevisiae deletion strains, locus YLR085C, strain ARP6, hits give low values 1.1 | S. cerevisiae deletion strains, locus YLR262C, strain YPT6, hits give low values 1.01 | S. cerevisiae deletion strains, locus YML094W, strain GIM5, hits give low values 1.04 | S. cerevisiae deletion strains, locus YMR219W, strain ESC1, hits give low values 0.957 | [16] 0.955 | [7] 1.05 | [8] 1.01 | [9] 0.932 | S. cerevisiae deletion strains, locus YNL298W, strain CLA4 (second series), hits give low values 1.07 | [13] 0.944 | S. cerevisiae deletion strains, locus YNR030W, strain Alg12, hits give low values 1.03 | [15] 0.883 | [17] 0.906 | S. cerevisiae deletion strains, locus YPR135W, strain CTF4, hits give low values 1.11 | S. cerevisiae strains, strain wild type, hits give low values 1.01
active: [5] 0.926 | S. cerevisiae deletion strains, locus YHR087W, strain rtc3, hits give low values 0.862 | [6] 0.874

From PubChem BioAssay AID1159580 (chemical genetic matrix, 2015)
